For four compounds, inhibition results are on record in ChEMBL document CHEMBL1961873, “Compounds: GSK PKIS; Assays: Nanosyn kinase panel” (2012).

What is called inhibition is the change of the read-out against control, counted positive when it falls.

For assay [1], the system named is Epidermal growth factor receptor (Homo sapiens), P00533 [T790M]. The conditions noted are these: at 1 µM.
Assay [2] relates to Epidermal growth factor receptor (Homo sapiens), P00533 [L858R,T790M]. The conditions noted are these: at 0.1 µM.
Assay [3] has the same test system. The conditions noted are these: at 1 µM.
The target of assay [4] is Ephrin type-A receptor 2 (Homo sapiens) (UniProt P29317). The following applies: at 0.1 µM.
The target is the same in assay [5]. The conditions noted are these: at 1 µM.
Assay [6] has as its target T1, Ephrin type-A receptor 3 (Homo sapiens) (UniProt P29320).
T1 sequence (whole entry): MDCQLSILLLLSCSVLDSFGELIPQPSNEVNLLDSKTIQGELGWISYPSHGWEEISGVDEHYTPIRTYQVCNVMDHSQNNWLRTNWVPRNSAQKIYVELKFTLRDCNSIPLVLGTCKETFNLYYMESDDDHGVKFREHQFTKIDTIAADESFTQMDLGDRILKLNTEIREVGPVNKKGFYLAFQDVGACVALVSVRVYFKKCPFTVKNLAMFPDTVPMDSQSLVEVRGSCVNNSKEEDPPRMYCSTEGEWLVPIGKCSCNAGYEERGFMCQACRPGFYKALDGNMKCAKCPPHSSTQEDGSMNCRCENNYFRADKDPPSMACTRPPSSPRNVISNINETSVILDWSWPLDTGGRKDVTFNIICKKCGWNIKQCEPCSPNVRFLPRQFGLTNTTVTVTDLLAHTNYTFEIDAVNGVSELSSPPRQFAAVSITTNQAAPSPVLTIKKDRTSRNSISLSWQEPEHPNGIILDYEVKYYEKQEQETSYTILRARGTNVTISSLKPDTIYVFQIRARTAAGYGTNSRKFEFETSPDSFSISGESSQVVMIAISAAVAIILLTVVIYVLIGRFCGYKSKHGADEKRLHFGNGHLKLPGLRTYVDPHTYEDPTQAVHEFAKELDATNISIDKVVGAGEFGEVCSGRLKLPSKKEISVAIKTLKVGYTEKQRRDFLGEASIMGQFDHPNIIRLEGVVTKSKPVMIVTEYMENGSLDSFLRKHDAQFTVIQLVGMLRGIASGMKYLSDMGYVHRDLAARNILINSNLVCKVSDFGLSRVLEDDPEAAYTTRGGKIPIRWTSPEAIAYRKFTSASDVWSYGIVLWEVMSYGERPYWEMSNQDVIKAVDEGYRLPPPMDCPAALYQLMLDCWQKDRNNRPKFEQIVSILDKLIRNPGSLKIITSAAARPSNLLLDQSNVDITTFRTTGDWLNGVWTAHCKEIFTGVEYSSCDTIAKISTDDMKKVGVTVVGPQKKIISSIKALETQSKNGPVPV
The conditions noted are these: at 0.1 µM.

Assay [7] addresses T1, Ephrin type-A receptor 3 (Homo sapiens). The conditions noted are these: at 1 µM.
The target of assay [8] is Ephrin type-A receptor 4 (Homo sapiens) (UniProt P54764). The conditions noted are these: at 0.1 µM.
For assay [9] the target is unchanged. The following applies: at 1 µM.
The target of assay [10] is T2, Ephrin type-B receptor 2 (Homo sapiens) (UniProt P29323).
T2 sequence (whole entry): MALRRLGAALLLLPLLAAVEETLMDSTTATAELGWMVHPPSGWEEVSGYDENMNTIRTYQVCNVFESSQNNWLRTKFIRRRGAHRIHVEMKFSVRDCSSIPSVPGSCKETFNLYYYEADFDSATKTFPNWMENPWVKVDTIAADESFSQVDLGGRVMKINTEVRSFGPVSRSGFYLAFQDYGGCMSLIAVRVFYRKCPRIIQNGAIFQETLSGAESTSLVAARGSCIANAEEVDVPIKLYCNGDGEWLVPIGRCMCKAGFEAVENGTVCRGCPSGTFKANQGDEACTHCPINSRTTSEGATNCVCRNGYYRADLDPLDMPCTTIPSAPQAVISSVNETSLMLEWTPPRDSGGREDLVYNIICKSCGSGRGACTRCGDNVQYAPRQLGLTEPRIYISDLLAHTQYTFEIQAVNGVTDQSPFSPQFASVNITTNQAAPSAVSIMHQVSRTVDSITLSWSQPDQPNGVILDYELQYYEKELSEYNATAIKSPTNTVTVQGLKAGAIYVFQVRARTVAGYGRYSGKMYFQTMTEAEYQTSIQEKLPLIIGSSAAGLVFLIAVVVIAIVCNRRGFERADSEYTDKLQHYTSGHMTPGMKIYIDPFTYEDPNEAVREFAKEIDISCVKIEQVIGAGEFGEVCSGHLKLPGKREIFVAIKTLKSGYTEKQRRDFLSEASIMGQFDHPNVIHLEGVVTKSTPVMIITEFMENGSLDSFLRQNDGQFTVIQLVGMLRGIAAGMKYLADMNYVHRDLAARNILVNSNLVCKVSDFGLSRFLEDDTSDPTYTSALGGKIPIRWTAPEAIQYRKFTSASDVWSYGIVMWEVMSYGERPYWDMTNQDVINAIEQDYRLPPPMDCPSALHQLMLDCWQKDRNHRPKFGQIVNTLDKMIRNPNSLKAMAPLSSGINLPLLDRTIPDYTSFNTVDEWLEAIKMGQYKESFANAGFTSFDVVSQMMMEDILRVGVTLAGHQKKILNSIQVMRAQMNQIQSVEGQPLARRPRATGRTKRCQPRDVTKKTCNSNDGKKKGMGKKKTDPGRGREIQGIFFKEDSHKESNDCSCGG
The following applies: at 0.1 µM.

For assay [11], the target named is T2, Ephrin type-B receptor 2 (Homo sapiens). The following applies: at 1 µM.
For assay [12], the target named is T3, Ephrin type-B receptor 3 (Homo sapiens) (UniProt P54753).
T3 sequence (whole entry): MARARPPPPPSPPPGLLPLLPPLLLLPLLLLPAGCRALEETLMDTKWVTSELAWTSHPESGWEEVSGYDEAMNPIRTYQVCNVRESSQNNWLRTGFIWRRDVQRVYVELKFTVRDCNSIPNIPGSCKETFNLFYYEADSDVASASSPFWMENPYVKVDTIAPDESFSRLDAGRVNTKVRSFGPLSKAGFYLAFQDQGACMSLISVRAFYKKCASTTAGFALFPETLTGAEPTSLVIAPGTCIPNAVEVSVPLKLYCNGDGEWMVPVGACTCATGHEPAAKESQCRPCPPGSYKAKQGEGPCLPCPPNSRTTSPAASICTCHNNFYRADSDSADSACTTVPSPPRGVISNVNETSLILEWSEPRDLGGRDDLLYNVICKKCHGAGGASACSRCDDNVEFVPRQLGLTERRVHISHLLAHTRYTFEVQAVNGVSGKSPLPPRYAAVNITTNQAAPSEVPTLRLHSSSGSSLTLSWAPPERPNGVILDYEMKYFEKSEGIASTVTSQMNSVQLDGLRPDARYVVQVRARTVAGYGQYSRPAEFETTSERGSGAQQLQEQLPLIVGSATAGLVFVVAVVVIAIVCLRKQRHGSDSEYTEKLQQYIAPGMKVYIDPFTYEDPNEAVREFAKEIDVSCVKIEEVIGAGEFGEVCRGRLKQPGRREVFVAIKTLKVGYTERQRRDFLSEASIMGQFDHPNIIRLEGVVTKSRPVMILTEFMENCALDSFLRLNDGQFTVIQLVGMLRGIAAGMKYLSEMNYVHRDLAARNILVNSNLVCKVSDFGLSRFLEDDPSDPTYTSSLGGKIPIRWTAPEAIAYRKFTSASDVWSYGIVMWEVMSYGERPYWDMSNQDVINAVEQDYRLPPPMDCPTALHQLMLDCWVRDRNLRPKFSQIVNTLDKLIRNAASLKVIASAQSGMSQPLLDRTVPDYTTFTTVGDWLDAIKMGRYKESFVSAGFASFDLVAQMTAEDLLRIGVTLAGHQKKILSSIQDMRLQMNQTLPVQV
The following applies: at 0.1 µM.

The target of assay [13] is T3, Ephrin type-B receptor 3 (Homo sapiens). The following applies: at 1 µM.
Assay [14] concerns the target T4, Ephrin type-B receptor 4 (Homo sapiens) (UniProt P54760).
T4 sequence (whole entry): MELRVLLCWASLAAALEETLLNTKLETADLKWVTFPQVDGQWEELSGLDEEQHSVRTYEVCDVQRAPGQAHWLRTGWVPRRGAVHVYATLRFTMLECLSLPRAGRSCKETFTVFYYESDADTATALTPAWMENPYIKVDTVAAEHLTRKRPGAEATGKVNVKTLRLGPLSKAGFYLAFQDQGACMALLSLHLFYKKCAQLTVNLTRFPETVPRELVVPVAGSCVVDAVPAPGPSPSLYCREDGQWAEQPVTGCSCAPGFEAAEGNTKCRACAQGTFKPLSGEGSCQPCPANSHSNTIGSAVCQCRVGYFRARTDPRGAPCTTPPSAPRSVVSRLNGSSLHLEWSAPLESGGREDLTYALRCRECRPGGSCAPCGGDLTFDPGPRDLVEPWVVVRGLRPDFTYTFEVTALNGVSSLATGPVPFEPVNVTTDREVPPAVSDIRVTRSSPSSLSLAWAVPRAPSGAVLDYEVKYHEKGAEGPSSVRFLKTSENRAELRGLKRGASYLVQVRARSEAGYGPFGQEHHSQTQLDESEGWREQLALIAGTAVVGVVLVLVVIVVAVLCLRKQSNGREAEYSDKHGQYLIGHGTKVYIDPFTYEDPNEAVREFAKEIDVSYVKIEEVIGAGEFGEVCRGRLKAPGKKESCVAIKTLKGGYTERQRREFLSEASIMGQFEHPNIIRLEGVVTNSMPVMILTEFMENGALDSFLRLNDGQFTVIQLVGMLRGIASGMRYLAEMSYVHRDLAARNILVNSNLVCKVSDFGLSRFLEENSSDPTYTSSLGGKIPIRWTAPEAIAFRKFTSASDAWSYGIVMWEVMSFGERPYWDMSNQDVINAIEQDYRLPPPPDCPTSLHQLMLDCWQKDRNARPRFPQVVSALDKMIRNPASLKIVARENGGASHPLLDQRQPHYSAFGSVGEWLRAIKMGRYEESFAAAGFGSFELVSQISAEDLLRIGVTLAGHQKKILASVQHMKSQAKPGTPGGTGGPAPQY
The conditions noted are these: at 0.1 µM.

Assay [15] deals with T4, Ephrin type-B receptor 4 (Homo sapiens). The conditions noted are these: at 1 µM.
The target of assay [16] is Receptor tyrosine-protein kinase erbB-2 (Homo sapiens) (UniProt P04626). The conditions noted are these: at 0.1 µM.
Assay [17] has the same target. The conditions noted are these: at 1 µM.
The target in assay [18] is Receptor tyrosine-protein kinase erbB-4 (Homo sapiens) (UniProt Q15303). The conditions noted are these: at 0.1 µM.
Assay [19] has as its target Tyrosine-protein kinase Fer (Homo sapiens) (UniProt P16591). The following applies: at 0.1 µM.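 Note: reported figures are averaged percent inhibition of FER.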
Assay [20] addresses Receptor tyrosine-protein kinase erbB-4 (Homo sapiens) (UniProt Q15303). The following applies: at 1 µM.

Chain of Ephrin type-A receptor 4 (Homo sapiens) (P54764 whole entry): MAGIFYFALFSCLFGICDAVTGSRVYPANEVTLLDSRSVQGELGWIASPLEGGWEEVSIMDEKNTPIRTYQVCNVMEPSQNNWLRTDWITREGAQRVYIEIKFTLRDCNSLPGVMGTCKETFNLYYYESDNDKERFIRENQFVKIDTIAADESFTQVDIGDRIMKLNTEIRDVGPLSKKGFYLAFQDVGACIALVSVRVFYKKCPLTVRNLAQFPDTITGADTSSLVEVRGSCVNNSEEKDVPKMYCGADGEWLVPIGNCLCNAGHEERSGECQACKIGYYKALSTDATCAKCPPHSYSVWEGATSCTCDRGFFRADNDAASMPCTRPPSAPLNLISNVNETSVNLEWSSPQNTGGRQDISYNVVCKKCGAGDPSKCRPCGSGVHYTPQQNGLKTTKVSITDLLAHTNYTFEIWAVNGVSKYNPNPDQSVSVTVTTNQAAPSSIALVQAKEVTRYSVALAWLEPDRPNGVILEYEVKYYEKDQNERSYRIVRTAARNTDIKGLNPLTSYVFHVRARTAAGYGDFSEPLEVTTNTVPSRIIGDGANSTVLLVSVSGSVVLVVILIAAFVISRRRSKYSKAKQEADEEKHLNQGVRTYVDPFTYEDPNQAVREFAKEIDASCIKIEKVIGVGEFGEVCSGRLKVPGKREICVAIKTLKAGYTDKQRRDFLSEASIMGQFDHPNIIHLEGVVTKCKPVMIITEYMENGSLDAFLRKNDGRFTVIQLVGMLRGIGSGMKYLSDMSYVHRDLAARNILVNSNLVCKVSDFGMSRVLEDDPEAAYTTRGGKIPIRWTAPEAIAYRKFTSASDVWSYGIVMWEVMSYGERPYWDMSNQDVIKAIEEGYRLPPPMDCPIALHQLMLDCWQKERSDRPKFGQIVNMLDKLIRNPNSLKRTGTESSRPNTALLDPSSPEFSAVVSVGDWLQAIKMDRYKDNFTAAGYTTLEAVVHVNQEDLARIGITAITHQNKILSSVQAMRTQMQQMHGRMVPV
Chain of Ephrin type-A receptor 2 (Homo sapiens) (P29317 whole entry): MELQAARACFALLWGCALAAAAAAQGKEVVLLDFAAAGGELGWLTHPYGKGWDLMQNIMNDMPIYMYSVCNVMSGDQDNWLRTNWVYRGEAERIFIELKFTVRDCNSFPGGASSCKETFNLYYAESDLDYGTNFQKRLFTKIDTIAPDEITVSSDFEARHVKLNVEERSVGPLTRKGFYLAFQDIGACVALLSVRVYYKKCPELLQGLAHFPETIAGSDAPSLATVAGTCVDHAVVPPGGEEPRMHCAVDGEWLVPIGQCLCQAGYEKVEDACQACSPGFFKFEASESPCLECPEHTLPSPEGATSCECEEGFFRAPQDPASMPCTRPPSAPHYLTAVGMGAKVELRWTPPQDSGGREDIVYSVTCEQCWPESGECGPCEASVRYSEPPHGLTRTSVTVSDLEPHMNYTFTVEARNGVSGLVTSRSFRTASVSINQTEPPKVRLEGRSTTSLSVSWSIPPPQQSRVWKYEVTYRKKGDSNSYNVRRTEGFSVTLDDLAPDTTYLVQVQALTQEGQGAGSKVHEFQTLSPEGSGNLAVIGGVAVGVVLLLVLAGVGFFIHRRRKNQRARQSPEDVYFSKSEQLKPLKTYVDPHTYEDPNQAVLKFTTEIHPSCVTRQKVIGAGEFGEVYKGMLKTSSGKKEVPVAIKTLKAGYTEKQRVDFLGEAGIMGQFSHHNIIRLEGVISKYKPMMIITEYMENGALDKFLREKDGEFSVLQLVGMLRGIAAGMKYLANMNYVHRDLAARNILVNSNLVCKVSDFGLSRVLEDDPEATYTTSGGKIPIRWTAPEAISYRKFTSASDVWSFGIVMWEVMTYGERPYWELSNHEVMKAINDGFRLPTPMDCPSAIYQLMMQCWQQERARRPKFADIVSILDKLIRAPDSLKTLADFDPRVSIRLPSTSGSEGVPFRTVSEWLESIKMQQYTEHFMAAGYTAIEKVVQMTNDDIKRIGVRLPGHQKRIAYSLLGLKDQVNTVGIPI
Chain of Epidermal growth factor receptor (Homo sapiens), P00533 [T790M] (P00533 whole entry T790M): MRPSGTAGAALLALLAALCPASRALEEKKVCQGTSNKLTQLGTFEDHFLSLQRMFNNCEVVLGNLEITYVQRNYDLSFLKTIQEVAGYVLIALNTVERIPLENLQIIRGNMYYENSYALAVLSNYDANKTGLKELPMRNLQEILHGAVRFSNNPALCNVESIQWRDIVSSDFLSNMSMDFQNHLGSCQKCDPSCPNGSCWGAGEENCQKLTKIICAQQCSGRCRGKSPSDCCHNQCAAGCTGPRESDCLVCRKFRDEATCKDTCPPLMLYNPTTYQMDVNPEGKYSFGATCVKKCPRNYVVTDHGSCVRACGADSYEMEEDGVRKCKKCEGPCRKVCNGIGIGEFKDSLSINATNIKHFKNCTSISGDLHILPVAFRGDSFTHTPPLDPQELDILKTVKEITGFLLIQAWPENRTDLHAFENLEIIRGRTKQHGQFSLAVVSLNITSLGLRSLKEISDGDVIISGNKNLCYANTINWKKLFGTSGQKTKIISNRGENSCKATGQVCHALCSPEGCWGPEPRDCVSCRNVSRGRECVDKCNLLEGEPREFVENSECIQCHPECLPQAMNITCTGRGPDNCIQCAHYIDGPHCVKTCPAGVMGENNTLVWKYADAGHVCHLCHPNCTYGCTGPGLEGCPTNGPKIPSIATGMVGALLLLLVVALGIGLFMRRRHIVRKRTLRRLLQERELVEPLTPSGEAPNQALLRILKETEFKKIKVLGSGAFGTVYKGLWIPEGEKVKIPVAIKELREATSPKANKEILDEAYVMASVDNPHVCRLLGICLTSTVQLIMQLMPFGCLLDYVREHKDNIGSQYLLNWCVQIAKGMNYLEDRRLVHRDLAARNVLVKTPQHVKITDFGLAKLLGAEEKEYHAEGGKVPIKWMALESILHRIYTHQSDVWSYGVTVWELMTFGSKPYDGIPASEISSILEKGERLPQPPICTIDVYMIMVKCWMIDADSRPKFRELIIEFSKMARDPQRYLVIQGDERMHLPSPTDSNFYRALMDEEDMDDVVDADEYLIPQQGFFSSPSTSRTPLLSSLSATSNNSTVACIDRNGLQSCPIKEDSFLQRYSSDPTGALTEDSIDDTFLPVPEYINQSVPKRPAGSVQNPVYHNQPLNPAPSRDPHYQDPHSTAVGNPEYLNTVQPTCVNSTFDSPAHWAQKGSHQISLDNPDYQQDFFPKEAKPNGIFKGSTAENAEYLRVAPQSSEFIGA
Chain of Tyrosine-protein kinase Fer (Homo sapiens) (P16591 whole entry, looked up): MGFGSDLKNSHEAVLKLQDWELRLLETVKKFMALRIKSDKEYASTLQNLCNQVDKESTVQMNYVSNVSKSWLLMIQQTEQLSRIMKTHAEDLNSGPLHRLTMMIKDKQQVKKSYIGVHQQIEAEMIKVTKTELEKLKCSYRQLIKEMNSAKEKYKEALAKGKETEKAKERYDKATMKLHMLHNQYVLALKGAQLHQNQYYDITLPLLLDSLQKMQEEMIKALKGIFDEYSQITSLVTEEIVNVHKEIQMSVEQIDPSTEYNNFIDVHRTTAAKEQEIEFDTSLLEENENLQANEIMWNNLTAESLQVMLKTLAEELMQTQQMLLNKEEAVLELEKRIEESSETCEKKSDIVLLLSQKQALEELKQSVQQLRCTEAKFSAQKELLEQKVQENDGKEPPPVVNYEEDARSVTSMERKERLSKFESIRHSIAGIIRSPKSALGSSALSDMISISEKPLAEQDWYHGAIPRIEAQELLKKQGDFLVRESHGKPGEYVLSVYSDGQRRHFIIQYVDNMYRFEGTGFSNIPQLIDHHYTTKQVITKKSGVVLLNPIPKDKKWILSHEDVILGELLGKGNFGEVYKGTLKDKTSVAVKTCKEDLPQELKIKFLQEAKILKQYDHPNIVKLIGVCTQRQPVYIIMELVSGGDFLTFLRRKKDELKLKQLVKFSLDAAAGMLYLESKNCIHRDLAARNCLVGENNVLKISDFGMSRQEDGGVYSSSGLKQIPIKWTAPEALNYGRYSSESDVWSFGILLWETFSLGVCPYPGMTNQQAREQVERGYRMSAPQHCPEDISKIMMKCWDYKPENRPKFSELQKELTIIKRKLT

Consider `COc1cc2ncn(-c3cc(OCc4ccccc4C(F)(F)F)c(C(=O)N(C)C)s3)c2cc1OC`, for which the inhibition in [1] was -1.36%; in assay [2] it was 0.72%; in assay [3] it was -1.46%; in assay [4] it was -1.69%; in assay [5], -2.94%; in [6], 2.89%. Besides, the inhibition in assay [7] came to 1.92%; in assay [8], 2.87%; in assay [9] it was 4.19%; in assay [10], 0.66%; in [11], 3.29%; in [12], 2.32%. Further, the inhibition was 0.33% in assay [13]; -1.02% in [14]; 1.55% in [15]; 0.2% in [16]; -1.05% in assay [17]; 2.15% in [18]. The inhibition in assay [19] is -0.2%.
For the compound `Cc1cccc2c1NC(=O)/C2=N\Nc1ccc(S(N)(=O)=O)cc1`, the inhibition in assay [1] was determined as 0.35%; in assay [2], 3.72%; in assay [3], 1.46%; in assay [4], 2.85%; in assay [5] it was 3.42%; in assay [6], 4.1%. The inhibition in [7] turned out to be 3.43%; in assay [8], 6.06%; in assay [9] it was 7.18%; in assay [10], 7.03%; in assay [11], 5.1%; in assay [12] it was 5.12%. In addition, the inhibition was 2.12% in assay [13]; 1.36% in [14]; 2.09% in [15]; 0.78% in assay [16]; 1.05% in assay [17]; 11.5% in [18]. Further, the results for the inhibition in assay [20] and in [19] were 11% and 1.4%, respectively.
On to `O=C(O[C@H]1CN[C@H](C#Cc2cc3ncnc(Nc4ccc(Cc5ccccc5)cc4)c3s2)C1)N1CCOCC1`, for which the inhibition in assay [1] was 10.5%; in [2], -1.96%; in assay [3], -1.31%; in assay [4], -0.49%; in assay [5] it was -1.09%; in assay [6] it was 2.25%. In addition, the inhibition in [7] is 3.5%; in assay [8], 3.73%; in assay [9] it was 5.5%; in [10] it was 7.69%; in assay [11] it was 6.03%; in [12], 4.37%. Besides, the inhibition in [13] is 3.49%; in assay [14], -0.73%; in [15], 1.41%; in assay [18] it was 112%; in assay [20], 107%; in assay [19], -1.21%.
Turning to `Nc1ncc(-c2cccc(S(N)(=O)=O)c2)c2scc(-c3ccc(F)c(Cl)c3)c12`, the inhibition in assay [1] came out at 5.52%; in [2] it was 1.23%; in assay [3] it was 3.47%; in [4], 41%; in [5], 89.7%; in assay [6] it was 27.4%. Also, the inhibition in assay [7] was determined as 68.6%; in assay [8] it was 54.9%; in assay [9], 92%; in assay [10], 67.8%; in assay [11], 88.7%; in [12] it was 9.18%. Besides, the inhibition in [13] amounted to 22%; in [14] it was 49.3%; in assay [15] it was 87.1%; in assay [16] it was 4.06%; in [17], 6.32%; in [18] it was 13.2%. The inhibition stood at 29.6% in assay [20] and 5.25% in assay [19].
